Reference: article PMC5540273 (PLoS ONE, 2017)
Like-named read-outs stand apart in the source and are kept apart here.

Experiments:
[1] = tested on: AAK1; details: n = 1
[2] = tested on: ABL1-nonphosphorylated; details: n = 1
[3] = tested on: ABL1-phosphorylated; details: n = 1
[4] = tested on: ABL2; details: concentration: 1 μM, replicates: in singlicate; n = 1
[5] = tested on: ACVR1B; details: concentration: 1 μM, replicates: in singlicate; n = 1
[6] = tested on: ACVR1; details: concentration: 1 μM, replicates: in singlicate; n = 1
[7] = tested on: ACVR2A; details: concentration: 1 μM, replicates: in singlicate; n = 1
[8] = tested on: ACVR2B; details: concentration: 1 μM, replicates: in singlicate; n = 1
[9] = tested on: ACVRL1; details: concentration: 1 μM, replicates: in singlicate; n = 1
[10] = tested on: T1, ADCK3; details: concentration: 1 μM, replicates: in singlicate; n = 1
T1 construct: gene CABC1

[11] = tested on: ADCK4; details: concentration: 1 μM, replicates: in singlicate; n = 1
[12] = tested on: AKT1; details: concentration: 1 μM, replicates: in singlicate; n = 1
[13] = tested on: AKT2; details: concentration: 1 μM, replicates: in singlicate; n = 1
[14] = tested on: AKT3; details: concentration: 1 μM, replicates: in singlicate; n = 1
[15] = tested on: ALK; details: concentration: 1 μM, replicates: in singlicate; n = 1
[16] = tested on: T2, AMPK-alpha1; details: concentration: 1 μM, replicates: in singlicate; n = 1
T2 construct: gene PRKAA1

[17] = tested on: T3, AMPK-alpha2; details: concentration: 1 μM, replicates: in singlicate; n = 1
T3 construct: gene PRKAA2

[18] = tested on: ANKK1; details: concentration: 1 μM, replicates: in singlicate; n = 1
[19] = tested on: T4, ARK5; details: concentration: 1 μM, replicates: in singlicate; n = 1
T4 construct: gene NUAK1

[20] = tested on: T5, ASK1; details: concentration: 1 μM, replicates: in singlicate; n = 1
T5 construct: gene MAP3K5

[21] = concentration: 1 μM, replicates: in singlicate
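Also: KINOMEscan kinase panel screen.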

## CC(=O)Nc1nc2cnc(Nc3cc(NC(=O)c4cccc(C5(C#N)CC5)c4Cl)ccc3C)nc2s1
[1]; [21]
  %Inh: 23%
[2]; [21]
  %Inh: 99%
[3]; [21]
  %Inh: 59%
[4]
  %Inh: 70%
[5]
  %Inh: 0%
[6]
  %Inh: 0%
[7]
  %Inh: 0%
[8]
  %Inh: 0%
[9]
  %Inh: 0%
[10]
  %Inh: 0%
[11]
  %Inh: 0%
[12]
  %Inh: 7%
[13]
  %Inh: 13%
[14]
  %Inh: 0%
[15]
  %Inh: 0%
[16]
  %Inh: 7%
[17]
  %Inh: 21%
[18]
  %Inh: 0%
[19]
  %Inh: 2%
[20]
  %Inh: 0%

## CN(C)S(=O)(=O)c1cc(-c2ccc3nccc(-c4cccc(S(N)(=O)=O)c4)c3c2)cnc1N [GSK1669921]
[1]; [21]
  %Inh: 26%
[2]; [21]
  %Inh: 0%
[3]; [21]
  %Inh: 0%
[4]
  %Inh: 17%
[5]
  %Inh: 0%
[6]
  %Inh: 88%
[7]
  %Inh: 0%
[8]
  %Inh: 0%
[9]
  %Inh: 0%
[10]
  %Inh: 16%
[11]
  %Inh: 0%
[12]
  %Inh: 0%
[13]
  %Inh: 5%
[14]
  %Inh: 0%
[15]
  %Inh: 30%
[16]
  %Inh: 3%
[17]
  %Inh: 0%
[18]
  %Inh: 5%
[19]
  %Inh: 11%
[20]
  %Inh: 0%

## COC(=O)Nc1nc2ccc(Oc3ccc(NC(=O)Nc4cc(C(F)(F)F)ccc4F)cc3)cc2n1C.Cl [GW692089]
[1]; [21]
  %Inh: 0%
[2]; [21]
  %Inh: 98.4%
[3]; [21]
  %Inh: 49%
[4]
  %Inh: 84%
[5]
  %Inh: 0%
[6]
  %Inh: 0%
[7]
  %Inh: 0%
[8]
  %Inh: 0%
[9]
  %Inh: 0%
[10]
  %Inh: 0%
[11]
  %Inh: 33%
[12]
  %Inh: 0%
[13]
  %Inh: 0%
[14]
  %Inh: 0%
[15]
  %Inh: 3%
[16]
  %Inh: 0%
[17]
  %Inh: 22%
[18]
  %Inh: 31%
[19]
  %Inh: 16%
[20]
  %Inh: 40%

## Nc1ncc(-c2ccc3nccc(-c4ccncc4)c3c2)cc1S(=O)(=O)N1CCOCC1 [GSK1627798]
[1]; [21]
  %Inh: 18%
[2]; [21]
  %Inh: 0%
[3]; [21]
  %Inh: 0%
[4]
  %Inh: 13%
[5]
  %Inh: 0%
[6]
  %Inh: 0%
[7]
  %Inh: 0%
[8]
  %Inh: 0%
[9]
  %Inh: 0%
[10]
  %Inh: 49%
[11]
  %Inh: 24%
[12]
  %Inh: 0%
[13]
  %Inh: 12%
[14]
  %Inh: 0%
[15]
  %Inh: 30%
[16]
  %Inh: 0%
[17]
  %Inh: 0%
[18]
  %Inh: 5%
[19]
  %Inh: 0%
[20]
  %Inh: 0%

## COC(=O)Nc1nc2cc(Oc3ccc(NC(=O)Nc4cc(C(F)(F)F)ccc4F)cn3)ccc2[nH]1.Cl.Cl [GW681170]
[1]; [21]
  %Inh: 51%
[2]; [21]
  %Inh: 99.1%
[3]; [21]
  %Inh: 74%
[4]
  %Inh: 82%
[5]
  %Inh: 0%
[6]
  %Inh: 0%
[7]
  %Inh: 0%
[8]
  %Inh: 0%
[9]
  %Inh: 0%
[10]
  %Inh: 2%
[11]
  %Inh: 19%
[12]
  %Inh: 0%
[13]
  %Inh: 0%
[14]
  %Inh: 0%
[15]
  %Inh: 6%
[16]
  %Inh: 19%
[17]
  %Inh: 23%
[18]
  %Inh: 8%
[19]
  %Inh: 0%
[20]
  %Inh: 10%

## Cc1cccc(NC(=O)Nc2ccc(Oc3ncnc4ccn(C)c34)cc2)c1
[1]; [21]
  %Inh: 0%
[2]; [21]
  %Inh: 33%
[3]; [21]
  %Inh: 23%
[4]
  %Inh: 0%
[5]
  %Inh: 0%
[6]
  %Inh: 4%
[7]
  %Inh: 2%
[8]
  %Inh: 0%
[9]
  %Inh: 0%
[10]
  %Inh: 0%
[11]
  %Inh: 0%
[12]
  %Inh: 0%
[13]
  %Inh: 0%
[14]
  %Inh: 0%
[15]
  %Inh: 0%
[16]
  %Inh: 9%
[17]
  %Inh: 0%
[18]
  %Inh: 0%
[19]
  %Inh: 0%
[20]
  %Inh: 0%

## COc1cc(Nc2nccc(N3CCC(NC(=O)c4cc5ccccc5s4)C3)n2)cc(OC)c1OC (stereo not drawn) [GSK1379760]
[1]; [21]
  %Inh: 58%
[2]; [21]
  %Inh: 0%
[3]; [21]
  %Inh: 0%
[4]
  %Inh: 7%
[5]
  %Inh: 0%
[6]
  %Inh: 28%
[7]
  %Inh: 16%
[8]
  %Inh: 11%
[9]
  %Inh: 0%
[10]
  %Inh: 0%
[11]
  %Inh: 26%
[12]
  %Inh: 1%
[13]
  %Inh: 8%
[14]
  %Inh: 0%
[15]
  %Inh: 19%
[16]
  %Inh: 45%
[17]
  %Inh: 30%
[18]
  %Inh: 12%
[19]
  %Inh: 17%
[20]
  %Inh: 20%

## COc1cc(Nc2nccc(N3CCC(NC(=O)Nc4cccc(C(C)=O)c4)C3)n2)cc(OC)c1OC (stereo not drawn) [GSK1379753]
[1]; [21]
  %Inh: 65%
[2]; [21]
  %Inh: 0%
[3]; [21]
  %Inh: 0%
[4]
  %Inh: 17%
[5]
  %Inh: 0%
[6]
  %Inh: 0%
[7]
  %Inh: 0%
[8]
  %Inh: 100%
[9]
  %Inh: 0%
[10]
  %Inh: 0%
[11]
  %Inh: 55%
[12]
  %Inh: 0%
[13]
  %Inh: 0%
[14]
  %Inh: 0%
[15]
  %Inh: 44%
[16]
  %Inh: 0%
[17]
  %Inh: 0%
[18]
  %Inh: 41%
[19]
  %Inh: 27%
[20]
  %Inh: 0%

## O=C(O)C(F)(F)F.O=C(O)C(F)(F)F.O=c1[nH]ccc2nc(N[C@@H]3CCCNC3)nc(Nc3ccc(S(=O)(=O)N4CCOCC4)cc3)c12 [GSK2177277]
[1]; [21]
  %Inh: 91.6%
[2]; [21]
  %Inh: 47%
[3]; [21]
  %Inh: 84%
[4]
  %Inh: 46%
[5]
  %Inh: 2%
[6]
  %Inh: 91.1%
[7]
  %Inh: 29%
[8]
  %Inh: 53%
[9]
  %Inh: 9%
[10]
  %Inh: 0%
[11]
  %Inh: 0%
[12]
  %Inh: 0%
[13]
  %Inh: 0%
[14]
  %Inh: 0%
[15]
  %Inh: 97.4%
[16]
  %Inh: 97.6%
[17]
  %Inh: 98.1%
[18]
  %Inh: 98.1%
[19]
  %Inh: 100%
[20]
  %Inh: 0%

## CNC(=O)c1ccccc1Nc1nc(Nc2ccc(N3CCOCC3)cc2)ncc1Cl.Cl [GSK1576028]
[1]; 1 µM
  %Inh: 89%
[2]; 1 µM
  %Inh: 98.8%
[3]; 1 µM
  %Inh: 99.6%
